The results in this text go back to ChEMBL document CHEMBL3988442, “University of Dundee, Small-Polar-MMV Screening Library” (2021).

Structures are written as SMILES. For some assays here: Results with a measured potency or affinity are listed apart.

Common to all, as to design: scale not given: direction of the effect not stated beside the values
For test [1], the target named is Protein translocase subunit SecA (Escherichia coli (strain K12)) (UniProt P10408). The test can be described thus: Assay to Identify E. coli SecA ATPase Inhibitors. The class given is functional. The note with it: 30 µM.
Chain of Protein translocase subunit SecA (Escherichia coli (strain K12)) (P10408 whole entry): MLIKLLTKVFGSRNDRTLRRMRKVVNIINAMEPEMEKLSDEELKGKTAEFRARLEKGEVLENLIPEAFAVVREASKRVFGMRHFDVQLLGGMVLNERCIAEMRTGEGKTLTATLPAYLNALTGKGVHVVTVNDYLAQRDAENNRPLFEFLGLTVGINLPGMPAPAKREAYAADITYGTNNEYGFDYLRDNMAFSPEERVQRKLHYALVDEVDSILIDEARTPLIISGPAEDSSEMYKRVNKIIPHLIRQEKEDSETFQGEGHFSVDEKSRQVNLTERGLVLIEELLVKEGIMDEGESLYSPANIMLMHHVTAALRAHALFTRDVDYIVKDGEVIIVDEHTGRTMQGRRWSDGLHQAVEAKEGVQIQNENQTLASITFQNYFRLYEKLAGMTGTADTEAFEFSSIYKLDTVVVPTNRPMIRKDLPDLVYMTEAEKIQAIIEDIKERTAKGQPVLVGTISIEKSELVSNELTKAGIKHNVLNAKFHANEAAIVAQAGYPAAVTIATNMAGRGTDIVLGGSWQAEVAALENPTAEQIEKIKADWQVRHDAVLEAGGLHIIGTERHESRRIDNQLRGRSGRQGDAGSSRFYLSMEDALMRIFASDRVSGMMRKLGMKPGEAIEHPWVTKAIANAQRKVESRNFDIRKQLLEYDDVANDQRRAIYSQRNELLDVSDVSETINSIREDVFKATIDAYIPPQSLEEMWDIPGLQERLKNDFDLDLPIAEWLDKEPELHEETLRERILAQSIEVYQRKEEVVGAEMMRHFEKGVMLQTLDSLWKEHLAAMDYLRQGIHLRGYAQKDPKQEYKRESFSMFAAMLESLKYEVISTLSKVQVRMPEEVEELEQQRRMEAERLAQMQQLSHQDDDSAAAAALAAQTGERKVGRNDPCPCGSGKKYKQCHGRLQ
Test [2] concerns the target T1, Ubiquitin-activating enzyme e1, putative (Leishmania donovani (strain BPK282A1)) (UniProt E9BSI1).
T1 sequence (whole entry): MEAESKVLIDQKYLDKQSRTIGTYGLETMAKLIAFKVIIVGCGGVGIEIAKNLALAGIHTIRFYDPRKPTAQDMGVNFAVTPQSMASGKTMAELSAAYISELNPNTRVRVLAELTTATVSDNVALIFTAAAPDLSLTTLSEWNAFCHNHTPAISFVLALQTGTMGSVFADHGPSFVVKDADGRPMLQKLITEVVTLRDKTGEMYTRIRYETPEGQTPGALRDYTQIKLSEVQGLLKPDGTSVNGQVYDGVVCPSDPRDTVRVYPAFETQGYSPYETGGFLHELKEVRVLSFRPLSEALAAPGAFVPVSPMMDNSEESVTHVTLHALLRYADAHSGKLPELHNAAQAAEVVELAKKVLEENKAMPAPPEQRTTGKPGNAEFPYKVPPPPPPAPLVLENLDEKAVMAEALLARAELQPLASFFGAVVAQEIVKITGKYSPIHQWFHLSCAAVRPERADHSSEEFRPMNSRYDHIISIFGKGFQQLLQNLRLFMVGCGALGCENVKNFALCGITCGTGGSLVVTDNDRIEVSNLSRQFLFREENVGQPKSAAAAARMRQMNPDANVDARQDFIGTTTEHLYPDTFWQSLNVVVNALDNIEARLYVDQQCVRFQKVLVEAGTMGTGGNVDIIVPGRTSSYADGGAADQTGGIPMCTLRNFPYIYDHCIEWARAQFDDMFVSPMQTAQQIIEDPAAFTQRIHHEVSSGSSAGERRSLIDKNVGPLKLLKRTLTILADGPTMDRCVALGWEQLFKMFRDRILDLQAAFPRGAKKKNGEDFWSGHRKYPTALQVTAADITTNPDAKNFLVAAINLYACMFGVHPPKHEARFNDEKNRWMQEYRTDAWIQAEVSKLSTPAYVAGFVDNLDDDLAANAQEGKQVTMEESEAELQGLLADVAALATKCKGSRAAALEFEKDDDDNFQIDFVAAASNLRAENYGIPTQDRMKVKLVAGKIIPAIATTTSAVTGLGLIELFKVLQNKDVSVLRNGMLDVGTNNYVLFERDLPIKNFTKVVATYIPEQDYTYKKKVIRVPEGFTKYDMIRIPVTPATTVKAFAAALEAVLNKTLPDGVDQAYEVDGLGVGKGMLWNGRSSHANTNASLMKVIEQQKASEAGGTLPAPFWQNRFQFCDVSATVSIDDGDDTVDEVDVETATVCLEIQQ
The test can be described thus: Leishmania donovani Ubiquitin Activating Enzyme (LdE1). It is filed as functional. The note with it: 30 µM.

In test [3] the target is AMP-activated protein kinase, AMPK (Homo sapiens) (UniProt P54646+O43741+P54619+Q9UGJ0+Q9Y478+Q13131+Q9UGI9). The test can be described thus: AMP-dependent Kinase enzyme assay. An in vitro enzyme assay that detects ADP turnover that is directly proportional to AMPK activity. This uses naive AMPK that is activated during the assay with MK-8722. The class given is functional. The settings on record: 30 µM.

The target of test [4] is Sialic acid-binding Ig-like lectin 9 (Homo sapiens) (UniProt Q9Y336). The test can be described thus: Hs-Siglec9 ALPHAscreen SOP 20170721. The settings on record: 10 µM.
Chain of Sialic acid-binding Ig-like lectin 9 (Homo sapiens) (Q9Y336 whole entry): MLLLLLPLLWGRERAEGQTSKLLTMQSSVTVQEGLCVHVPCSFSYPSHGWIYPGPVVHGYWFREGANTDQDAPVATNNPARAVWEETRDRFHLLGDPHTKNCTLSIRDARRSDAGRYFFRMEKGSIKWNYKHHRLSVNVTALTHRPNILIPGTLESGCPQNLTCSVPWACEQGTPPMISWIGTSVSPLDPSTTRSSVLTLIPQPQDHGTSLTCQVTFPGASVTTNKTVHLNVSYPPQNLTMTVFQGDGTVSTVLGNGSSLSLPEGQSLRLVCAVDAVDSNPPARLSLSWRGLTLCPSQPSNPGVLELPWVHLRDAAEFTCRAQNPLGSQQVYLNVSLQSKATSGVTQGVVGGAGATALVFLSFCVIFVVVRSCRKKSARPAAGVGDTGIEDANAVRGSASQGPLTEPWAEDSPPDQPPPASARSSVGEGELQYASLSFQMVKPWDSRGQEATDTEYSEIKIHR
In test [5] the test system is Trypanosoma cruzi. The test can be described thus: Trypanosoma cruzi phosphomannomutase and mannose-1-phosphate guanylyltransferase assay. The settings on record: 10 µM. The class given is functional.
Test [6] deals with T2, Arginase-2, mitochondrial (Homo sapiens) (UniProt P78540).
T2 sequence (whole entry): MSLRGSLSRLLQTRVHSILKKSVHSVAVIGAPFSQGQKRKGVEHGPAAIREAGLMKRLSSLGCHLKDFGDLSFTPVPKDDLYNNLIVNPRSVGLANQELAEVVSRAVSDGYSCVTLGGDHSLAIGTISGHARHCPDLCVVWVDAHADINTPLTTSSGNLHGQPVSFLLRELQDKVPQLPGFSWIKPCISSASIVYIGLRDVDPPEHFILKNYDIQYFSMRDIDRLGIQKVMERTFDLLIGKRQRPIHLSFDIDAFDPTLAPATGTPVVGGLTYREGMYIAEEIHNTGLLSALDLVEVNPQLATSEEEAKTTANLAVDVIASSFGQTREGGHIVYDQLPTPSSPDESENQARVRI
The test can be described thus: in vitro enzyme assay to detect the production of urea directly proportional to the activity of Arginase II. Note: in the data most compounds retested in dose-response had high values. The class given is functional. The note with it: 33.3 µM.

Test [7] addresses T3, Proteasome subunit beta (Trypanosoma cruzi) (UniProt O96673).
T3 sequence (whole entry): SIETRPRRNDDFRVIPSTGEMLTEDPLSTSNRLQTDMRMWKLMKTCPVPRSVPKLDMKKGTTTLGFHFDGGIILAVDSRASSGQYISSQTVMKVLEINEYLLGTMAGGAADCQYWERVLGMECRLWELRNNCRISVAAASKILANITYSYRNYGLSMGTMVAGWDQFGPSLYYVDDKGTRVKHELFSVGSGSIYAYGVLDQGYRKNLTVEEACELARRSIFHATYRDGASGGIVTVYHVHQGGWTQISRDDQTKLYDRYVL
The test can be described thus: Trypanosoma cruzi proteasome chymotrypsin-like activity (TcProtChymo) assay. Note: in the data most compounds retested in dose-response had high values. It is filed as functional. The note with it: 9.37 µM.

Test [8] is filed under the species Homo sapiens. The test can be described thus: To identify inhibition of the IFN signalling (Jak-Stat) pathway via expression of an eGFP reporter gene under the control of an IFN-stimulated response element (ISRE) containing MxA promoter. It is filed as functional. The note with it: 30 µM.
Test [9] concerns the target T4, Tyrosyl-tRNA synthetase, putative (Trypanosoma cruzi (strain CL Brener)) (UniProt Q4DSP6).
T4 sequence (whole entry): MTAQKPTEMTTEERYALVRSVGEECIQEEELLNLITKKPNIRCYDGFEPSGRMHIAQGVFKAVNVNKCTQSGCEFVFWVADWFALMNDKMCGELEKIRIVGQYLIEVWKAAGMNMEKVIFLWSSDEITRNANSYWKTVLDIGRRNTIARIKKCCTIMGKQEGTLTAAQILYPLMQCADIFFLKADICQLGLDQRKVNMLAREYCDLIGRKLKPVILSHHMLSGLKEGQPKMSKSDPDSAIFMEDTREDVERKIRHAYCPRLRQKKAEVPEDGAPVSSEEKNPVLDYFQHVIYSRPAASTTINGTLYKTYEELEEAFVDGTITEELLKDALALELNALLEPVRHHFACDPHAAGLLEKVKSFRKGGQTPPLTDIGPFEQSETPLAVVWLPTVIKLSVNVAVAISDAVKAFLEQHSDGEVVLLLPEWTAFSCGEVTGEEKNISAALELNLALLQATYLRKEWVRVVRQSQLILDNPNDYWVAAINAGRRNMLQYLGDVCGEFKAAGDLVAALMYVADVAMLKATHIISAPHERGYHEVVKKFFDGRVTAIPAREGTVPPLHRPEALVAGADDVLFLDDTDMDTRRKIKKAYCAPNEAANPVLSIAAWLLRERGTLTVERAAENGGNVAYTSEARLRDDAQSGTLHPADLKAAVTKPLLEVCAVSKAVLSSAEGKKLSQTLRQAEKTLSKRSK
The test can be described thus: Trypanosoma cruzi tyrosyl tRNA synthetase (TcYRS) _High Tyrosine SOP. Note: in the data most compounds retested in dose-response had high values. The settings on record: 30 µM. It is filed as functional.

The target in test [10] is T4, Tyrosyl-tRNA synthetase, putative (Trypanosoma cruzi (strain CL Brener)). The test can be described thus: Trypanosoma cruzi tyrosyl tRNA synthetase (TcYRS) SOP. The class given is functional. The settings on record: 30 µM.
In test [11] the target is Chromo domain-containing protein 1 (Saccharomyces cerevisiae (strain ATCC 204508 / S288c) (Baker's yeast)) (UniProt P32657). The test can be described thus: ScCHD-1 Enzyme Inhibition Assay. Note: in the data most compounds retested in dose-response had high values. It is filed as functional. The note with it: 30 µM.
Chain of Chromo domain-containing protein 1 (Saccharomyces cerevisiae (strain ATCC 204508 / S288c) (Baker's yeast)) (P32657 whole entry, the tested form may be a part): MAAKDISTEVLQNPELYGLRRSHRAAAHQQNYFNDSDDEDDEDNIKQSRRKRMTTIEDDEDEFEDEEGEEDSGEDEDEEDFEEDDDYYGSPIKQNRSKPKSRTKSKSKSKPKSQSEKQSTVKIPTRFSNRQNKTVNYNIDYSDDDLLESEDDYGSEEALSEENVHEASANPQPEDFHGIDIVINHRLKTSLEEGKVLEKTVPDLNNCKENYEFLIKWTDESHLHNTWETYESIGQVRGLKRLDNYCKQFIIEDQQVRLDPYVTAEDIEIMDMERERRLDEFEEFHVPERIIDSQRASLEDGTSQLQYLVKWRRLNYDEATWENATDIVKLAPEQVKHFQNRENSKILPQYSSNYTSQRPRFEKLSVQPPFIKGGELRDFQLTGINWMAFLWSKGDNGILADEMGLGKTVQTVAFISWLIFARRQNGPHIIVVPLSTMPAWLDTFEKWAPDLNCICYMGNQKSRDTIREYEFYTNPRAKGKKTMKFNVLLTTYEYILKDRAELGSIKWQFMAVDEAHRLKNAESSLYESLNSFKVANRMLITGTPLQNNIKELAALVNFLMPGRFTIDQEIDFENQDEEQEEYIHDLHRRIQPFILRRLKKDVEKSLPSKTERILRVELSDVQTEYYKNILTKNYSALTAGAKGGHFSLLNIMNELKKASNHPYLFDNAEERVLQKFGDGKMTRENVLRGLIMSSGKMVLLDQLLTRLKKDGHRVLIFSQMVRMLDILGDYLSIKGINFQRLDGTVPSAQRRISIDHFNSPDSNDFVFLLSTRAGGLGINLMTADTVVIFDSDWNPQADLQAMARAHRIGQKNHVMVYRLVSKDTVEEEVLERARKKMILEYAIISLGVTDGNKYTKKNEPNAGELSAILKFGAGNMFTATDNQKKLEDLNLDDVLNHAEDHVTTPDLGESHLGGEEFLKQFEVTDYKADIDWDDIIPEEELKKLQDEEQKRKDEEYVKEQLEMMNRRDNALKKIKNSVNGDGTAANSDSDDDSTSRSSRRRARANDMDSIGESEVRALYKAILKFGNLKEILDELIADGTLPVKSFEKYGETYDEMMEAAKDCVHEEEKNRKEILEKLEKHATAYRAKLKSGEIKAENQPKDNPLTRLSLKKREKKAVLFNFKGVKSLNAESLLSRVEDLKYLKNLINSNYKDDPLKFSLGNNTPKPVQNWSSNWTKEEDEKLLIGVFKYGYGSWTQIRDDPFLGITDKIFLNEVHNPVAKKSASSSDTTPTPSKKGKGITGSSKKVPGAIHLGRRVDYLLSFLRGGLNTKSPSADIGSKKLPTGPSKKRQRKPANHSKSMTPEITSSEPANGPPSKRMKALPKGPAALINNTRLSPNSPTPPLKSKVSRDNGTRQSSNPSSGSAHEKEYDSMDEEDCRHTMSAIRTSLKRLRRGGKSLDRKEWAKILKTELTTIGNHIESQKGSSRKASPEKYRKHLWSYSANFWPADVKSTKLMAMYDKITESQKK

For the compound `Cc1cnc(CN2CCOC(CNc3cccnn3)C2)cn1` (stereo not given), the Percent Effect was 0.476% in test [1]; -7.79% in [2]; -0.781% in [3]; 0.564% in test [4]; -6.74% in [5]; 8.54% in test [6]. For the same compound, the Percent Effect in test [7] was 0.676%; in test [8], 17.9%; in [9] it was 0.971%; in [10], -2.44%; in test [11] it was -5.93%.

Turning to `N#Cc1ccc(C(=O)N2CC[C@H]3[C@@H]2CCC(=O)N3c2cccnc2)cc1`, the Percent Effect in test [1] was -4.52%; in test [2] it was 13.5%; in test [3] it was 3.21%; in [4], -7.6%; in test [5] it was -2.44%; in [6], 3.5%. The Percent Effect is 18.3% in test [7]; -4.58% in [8]; 1.08% in test [9]; 12.8% in test [10]; -4.36% in test [11].

On to `CCCNC(=O)CNc1cc(C(=O)N2CCSCC2)ccc1C`, for which the Percent Effect is -4.74% in [1]; 5.48% in test [2]; -4.24% in test [3]; 9.22% in [4]; 8.73% in [5]; -4.39% in [6]. The Percent Effect in test [7] was 7.28%; in test [8], 2.79%; in [9], 5.21%; in [10] it was 11.1%; in test [11], -9.2%.

In the case of `CCS(=O)(=O)NC(C(=O)NC)c1ccc(F)c(F)c1` (stereo not given), the Percent Effect in test [1] was -1.19%; in test [2], 2.7%; in test [3], -9.93%; in test [4], 0.659%; in [5], 0.195%; in [6], 2.92%. The Percent Effect in test [7] was 10.7%; in [8], -11.3%; in test [9], 9.9%; in [10], 20.7%; in test [11] it was -7.3%.

On to `Cc1nc(-c2ccsc2)ccc1C(=O)NCCN1CCOCC1`, for which the Percent Effect in test [1] is -6.91%; in [2], 10.5%; in test [3], -3.72%; in test [4], 7.24%; in test [5] it was 4.32%; in [6], -0.383%. The Percent Effect in test [7] was 8.02%; in test [8] it was 1.25%; in test [9], 6.37%; in [10], 19.5%; in test [11], -8.61%.

Take `Cc1nc(C)n(CC2CCCCN2Cc2ncc(C(C)(C)C)o2)n1` (stereo not given): the Percent Effect is -2.22% in test [1]; 31.2% in test [2]; -8% in test [3]; -3.37% in test [4]; 5.62% in [5]; -2.13% in test [6]. The Percent Effect in [7] is 19.1%; in [8], 10.5%; in [9] it was 7.77%; in test [10], 24.4%; in test [11], -10.7%.

Turning to `O=C(CSc1ncccn1)N1C[C@H]2CC[C@@H]1CN(Cc1ccncc1)C2`, the Percent Effect in test [1] was -4.87%; in test [2] it was 11%; in test [3], -5.51%; in [4], 21%; in [5], 6.46%; in [6], 8.64%. The Percent Effect in test [7] was 12.9%; in test [8], -3.77%; in test [9], 5.38%; in test [10], 7.5%; in test [11], -3.96%.

Turning to `Cc1cc(C)nc(Nc2cccc(C3CCCN(C)C3)n2)n1` (stereo not given), the Percent Effect in test [1] is -4.27%; in [2] it was 1.35%; in test [3] it was 9.63%; in [4] it was -3.78%; in test [5] it was 2.77%; in [6], -3.94%. Moreover, the Percent Effect in test [7] is 4.68%; in test [8], -3.42%; in [9], 2.15%; in [10], 6.49%; in [11], -16.2%.

For `Cc1cc(CN2Cc3ccccc3CC2c2nnc(C)o2)on1` (stereo not given), the Percent Effect in [1] was -3.58%; in [2], 2.6%; in test [3] it was 6.16%; in [4], 3.48%; in test [5] it was 2.25%; in [6] it was 4.84%. Further, the Percent Effect in test [7] was 0.728%; in test [8] it was -4.28%; in [9] it was 6.67%; in [10], 9.41%; in test [11] it was -13.4%.

Consider `O=C1CCc2cc(-c3csc(CCN4CCCC4=O)n3)ccc2N1`, for which the Percent Effect is -2.58% in test [1]; 20.8% in [2]; 4.11% in test [3]; 2.39% in test [4]; 0.936% in test [5]; -4.98% in test [6]. Also, the Percent Effect in [7] is 5.41%; in test [8], 22.8%; in test [9], 15.5%; in [10], 19.5%; in test [11] it was -7.82%.
